Key:
[1] = molecular target: T1, Aspartate--tRNA(Asp/Asn) ligase (Mycobacterium tuberculosis (strain ATCC 25618 / H37Rv)) (UniProt P9WFW3); experiment: Assay for Asp RNA synthetase-1 from Mycobacterium tuberculosis; assay type: functional; set-up: scale not given: direction of the effect not stated beside the values; conditions: 30 µM; also: in the data most compounds retested in dose-response had high values
T1 sequence (whole entry): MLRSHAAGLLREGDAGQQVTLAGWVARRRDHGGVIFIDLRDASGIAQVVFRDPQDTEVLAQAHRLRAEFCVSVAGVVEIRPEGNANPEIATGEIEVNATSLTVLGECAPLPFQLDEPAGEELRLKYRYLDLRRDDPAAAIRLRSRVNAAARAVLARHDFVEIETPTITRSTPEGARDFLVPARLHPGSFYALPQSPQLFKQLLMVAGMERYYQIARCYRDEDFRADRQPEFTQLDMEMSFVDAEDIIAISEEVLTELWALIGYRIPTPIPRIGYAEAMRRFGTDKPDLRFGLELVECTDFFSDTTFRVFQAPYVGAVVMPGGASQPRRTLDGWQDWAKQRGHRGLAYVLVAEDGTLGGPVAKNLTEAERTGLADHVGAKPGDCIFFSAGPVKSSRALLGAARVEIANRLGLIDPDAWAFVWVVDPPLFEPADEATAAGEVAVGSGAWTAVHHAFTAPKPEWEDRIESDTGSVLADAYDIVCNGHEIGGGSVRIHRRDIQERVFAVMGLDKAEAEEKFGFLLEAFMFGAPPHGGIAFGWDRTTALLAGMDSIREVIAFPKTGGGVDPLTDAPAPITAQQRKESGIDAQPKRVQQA

[2] = molecular target: Shiga toxin 2 (Escherichia coli O157:H7) (UniProt P09385+P09386); experiment: E. coli 0.157:H7 Shiga Toxin SOP - stx2 screening assay; assay type: functional; set-up: scale not given: direction of the effect not stated beside the values; conditions: 30 µM

Compound	Percent Effect [1]	Percent Effect [2]
c1coc(CN2CCCC3(COCCN(Cc4c[nH]nn4)C3)C2)c1 (stereo unspecified)	2.45%	4.89%
COC(=O)c1sccc1S(=O)(=O)N1CCC(Oc2cccnn2)CC1	-2.42%	-7.45%
Cc1cnn(CCNCc2ccccc2OCc2cccnc2)c1	4.5%	-8.49%
CC(Cn1cccn1)NC(=O)NCCc1ccc(Cl)s1 (stereo unspecified)	4.37%	-19.2%
O=C(Cn1ccc2ccc(Br)cc21)NCc1ccc(C(=O)O)cc1	14.7%	-5.49%
Cc1ccc(-c2nc(CN3CCc4nn(C)c(=O)cc4C3)co2)cc1	40.1%	-3.75%
CC(C)(C)c1nnc(CN2CCCC2c2noc(C3CC3)n2)o1 (stereo unspecified)	0.758%	0.0549%
Cc1cnc(NC(=O)c2ccc(-n3ncc(C#N)c3N)cc2)s1	0%	-13.3%
O=C(C1CCOC1)N1CCc2ncc(CNc3ccccn3)n2CC1 (stereo unspecified)	-0.229%	-21.5%
CCCNC(=O)c1cc2c(nc1O)CCC(C)C2 (stereo unspecified)	-2.53%	-21.4%
CCc1nc(C2CCCN2CC(=O)Nc2sc(C)c(C)c2C)no1 (stereo unspecified)	0.212%	8.78%
O=C1NCCCCC1Sc1nnc(C2CC2)n1C1CC1 (stereo unspecified)	-6.09%	3.62%
Cc1nn(C)c2cn(C(C)C(=O)NCc3cccnc3)nc12 (stereo unspecified)	-1.71%	-24.9%
Cc1ccc(NC(=O)C2=CN=S=N2)cc1	-2.07%	-19.2%
CNCC(=O)N1CC(c2cc(Nc3ncccn3)nc(C)n2)C1	-3.19%	-3.14%
COCc1ncc(CN2CCC(Oc3ccccc3OC)CC2)cn1	0.276%	-1.31%
O=C(CCC1CCCO1)NS(=O)(=O)c1ccc(Cl)cc1 (stereo unspecified)	-1.43%	21.6%
O=C(NC[C@]1(O)CN(Cc2ccccc2F)C[C@H]1O)c1ccccn1	7.9%	19.5%
O=C(NCc1ccco1)[C@H]1C[C@H]2OCC[C@H]2N(S(=O)(=O)C2CC2)C1	0.786%	-24.1%
CN(C)CC(=O)N1CCC2(CC(=O)N(c3cccc(C#N)c3)C2)C1 (stereo unspecified)	7.58%	1.05%
O=C(NCCn1ccnc1)c1ccn(-c2cccc(F)c2)n1	5.59%	0.0864%
Cc1ccc(C(=O)N2C[C@@H]3COC[C@]3(COc3cccnc3)C2)cn1	2.55%	-13.2%
Cc1ccc(C#N)cc1NC(=O)NC1CCCN(c2ncccn2)C1 (stereo unspecified)	1.97%	-2.85%

— ChEMBL document CHEMBL3988442, “University of Dundee, Small-Polar-MMV Screening Library” (2021)
